GDH-TPI counter-1 = GDH-TPI coupled enzyme inhibition counter-screen; GDH-TPI coupled enzyme counterscreen, NADH absorbance; AID 588335; 360,000 compounds, 1.2% hits; inhibition, % at 4.8 µM; in the data active = inhibition above about 30%
BJeLR viability = kills HRASV12-expressing BJeLR cells; AID 1554; BJeLR (HRASV12) viability, CellTiter-Glo ATP luminescence, 48 h; inhibition, % (concentration not given with the values); 300,000 compounds, 0.17% hits; in the data active = inhibition above about 50%
RecA splice inh = blocks M. tuberculosis RecA intein splicing; P9WHJ3; cell-free RecA intein splicing, fluorescence; inhibition, % (no concentration beside the values); 290,000 compounds, 0.75% hits; AID 2221; in the data active = inhibition above about 30%
PrPC TRFRET = cell surface PrPC inhibition, primary TR-FRET screen | 370,000 compounds, 0.43% hits | TR-FRET read-out | P04156 | AID 720596 | inhibition, % at 13.8 µM; in the data active = inhibition above about 24%
Mtb FBA inh = inhibitors of M. tuberculosis fructose-bisphosphate aldolase | purified M. tuberculosis FBA, fluorescence read-out | inhibition, % at 1 µM | P9WQA3 | 360,000 compounds, 2.3% hits
Target sequence (P9WQA3 whole entry, looked up): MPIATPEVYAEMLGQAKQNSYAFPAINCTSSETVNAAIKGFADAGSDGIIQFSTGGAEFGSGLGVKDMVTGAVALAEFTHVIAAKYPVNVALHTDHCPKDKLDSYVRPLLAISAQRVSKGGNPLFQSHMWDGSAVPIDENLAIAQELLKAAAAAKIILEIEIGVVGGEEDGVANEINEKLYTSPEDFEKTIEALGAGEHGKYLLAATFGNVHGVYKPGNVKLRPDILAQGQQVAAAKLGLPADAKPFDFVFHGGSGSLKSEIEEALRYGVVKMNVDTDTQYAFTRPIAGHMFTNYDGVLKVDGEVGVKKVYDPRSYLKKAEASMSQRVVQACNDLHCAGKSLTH
Mtb FBA inh conf = confirmation of M. tuberculosis fructose-bisphosphate aldolase inhibitors; 5,600 compounds, 78% hits; purified M. tuberculosis FBA, fluorescence read-out; inhibition, % at 1 µM; shares compounds with Mtb FBA inh
GDH-TPI counter-2 = inhibits GDH-TPI coupling enzymes, flagging Mtb FBA hits; GDH-TPI coupled enzyme counterscreen, fluorescence; shares compounds with Mtb FBA inh; 5,600 compounds, 81% hits; AID 652141; inhibition, % at 1 µM; in the data active = inhibition above about 10%
Numbers stand for hits; i = inactive; nt = no result given; + = active, no number. Only some compounds are listed: those with a hit (about 4.2% of all), similar ones and a draw of the others. Cut-off read from the data, not from the text of the source, unless noted: active = inhibition above about 27%; inactive = the rest.

SMILES	GDH-TPI counter-1	BJeLR viability	RecA splice inh	PrPC TRFRET	Mtb FBA inh	Mtb FBA inh conf	GDH-TPI counter-2
C=CCOc1c(Br)cc(C2C3=C(CCCC3=O)N(C)C3=C2C(=O)CCC3)cc1OCC	i	i	i	i	58.4	57.7	41.0
CCCc1cc(=O)oc2cc(C)cc(OC(C)C(=O)NCc3cccnc3)c12 (stereo unspecified)	i	i	i	i	70	i	i
O=c1c(-c2ccccc2)coc2c(CN3CCCCC3)c(O)ccc12	36	i	i	i	106	90	88
CCOC(=O)c1ccc2[nH]c(C)cc(=O)c2c1	i	i	i	i	36	+	196
Fc1cccc(NC(=S)Nc2cccc3ccccc23)c1	i	i	i	i	67	+	+
O=C(Nc1ccc2c(c1)OCO2)Nc1ccc2c(c1)OCO2	i	i	i	i	i	nt	nt
COc1ccc(-n2c(N)c(C(=O)NCC3CCCO3)c3nc4ccccc4nc32)c(OC)c1 (stereo unspecified)	i	i	i	i	104	73	71
COc1cccc(N2CCN(C(=O)c3ccc(CS(=O)c4ccc(Cl)cc4)o3)CC2)c1 (stereo unspecified)	i	i	i	i	i	nt	nt
C=CCn1c(SCC(=O)N(CC)C2CCS(=O)(=O)C2)nc2cc(C(=O)O)ccc2c1=O (stereo unspecified)	i	nt	nt	i	32	111	89
COc1ccccc1CN[C@@H]1CC[C@@]23CCCN2C(=O)CCC[C@H]3C1	nt	nt	nt	i	nt	nt	nt
O=C1CCn2c1c(O)c1ccccc1c2=O	i	nt	nt	i	i	nt	nt
c1ccc(-c2nc3nc4ccccc4nc3n2CC2CCCO2)cc1 (stereo unspecified)	33.7	i	i	i	83.6	95.9	71.6
COc1cc(NC(=O)CN2C(=O)CN(C)C2=O)c(C)cc1[N+](=O)[O-]	i	i	i	i	i	nt	nt
COc1ccc(C=Nn2c(-c3ccccc3F)n[nH]c2=S)cc1OCc1ccccc1	nt	nt	nt	i	nt	nt	nt
CCOC(=O)[C@]12CCCC=C1N(CCCOC)C(=O)[C@@H]2CC(=O)NCc1cccs1	nt	nt	nt	i	nt	nt	nt
O=C(CSc1nnc(COc2ccccc2)n1Cc1ccco1)Nc1ccc(OCc2ccccc2)cc1	nt	nt	nt	i	nt	nt	nt
O=C(O)c1ccc2c(c1)-c1nc3ccccc3n1C2=O	i	i	i	i	51.4	43.6	36.3
CSc1nsc(SC)c1CO	i	i	i	i	39.2	i	i
CC(C)=CCc1c(O)cc2c(=O)c3ccc(O)cc3oc2c1O	i	i	i	i	i	nt	nt
CNc1cncc(-c2ccccc2CO)n1	i	nt	nt	i	73	+	+
Cn1c(SC/C=C/c2ccccc2)nnc1-c1cccnc1	nt	nt	nt	i	nt	nt	nt
O=C(NC1CCCC1)c1ccc(COc2ccccc2)o1	nt	nt	nt	i	nt	nt	nt
CN(C)CCCNC(=O)c1cccc(-c2cnc3cccnn23)c1	i	nt	nt	i	102	+	+
CC(=O)Nc1ccc(/C=C/COC(C)=O)cc1C	nt	nt	nt	i	nt	nt	nt
CCc1cc2c(=O)c(-c3ccc4c(c3)OCCO4)coc2c(CN2CCCCC2C)c1O (stereo unspecified)	i	i	i	i	45	70	70
SMILES	GDH-TPI counter-1	BJeLR viability	RecA splice inh	PrPC TRFRET	Mtb FBA inh	Mtb FBA inh conf	GDH-TPI counter-2
COc1ccc(OC)c(CN2C(=O)CCCCC2(C)c2nnnn2C2CCCC2)c1 (stereo unspecified)	nt	nt	nt	i	nt	nt	nt
CCC1CCCN1Cn1cnc2c([nH]c3ccccc32)c1=O (stereo unspecified)	i	i	i	i	i	nt	nt
Cc1cc2oc(=O)cc(CN3CCC(C)CC3)c2cc1Cl	i	i	i	i	i	nt	nt
O=c1c2cc(Br)ccc2[nH]c(=S)n1-c1ccccc1	i	i	i	i	i	nt	nt
COc1ccc2cc(-c3cc(C(=O)OCC(=O)NC4CCS(=O)(=O)C4)c4ccccc4n3)ccc2c1 (stereo unspecified)	i	i	i	i	28	122	96
CCOc1c2ccc(C(=O)NCc3ccc(C(F)(F)F)cc3C(F)(F)F)cc2nn1C	i	i	i	i	60	127	104
COc1ccc(C2Nc3ccccc3C(=O)N2NS(=O)(=O)c2ccccc2)c(OC)c1 (stereo unspecified)	i	i	i	i	i	nt	nt
Cc1c(Cc2ccccc2)c(=O)oc2cc(OCC(=O)NCC(O)c3ccccc3)ccc12 (stereo unspecified)	i	i	i	i	79.5	+	+
Cn1cnc([N+](=O)[O-])c1S(=O)(=O)Oc1cccc2ccccc12	i	nt	nt	i	i	nt	nt

Compound activity as filed in PubChem.
